# Laboratory results from PubChem BioAssay AID1259421 (Broad Institute, 2018).
# Where “and” joins values, the source holds several entries; their conditions need not be identical. Equal entries are not always repeated. About 610 (9.5%) of roughly 6,400 compounds were called active. This is one part of a sample in which actives are shown more often than they occur. No stated cut-off is given here; in the data, active means activity change below about -70%; inconclusive means no clear call, values can overlap the other calls; inactive means above that. Where a structure was tested more than once in an assay, its records may differ in their call.
# Test: Toxoplasma gondii ME49Luc growth in HeLa cells, luciferase, no IFN-y, primary screen (AID 1259421)
# Settings: T. gondii ME49Luc in HeLa, 72 h, stronger effect = lower value, concentration not given here
row,Structure (SMILES),"activity change, negative = inhibition"
1,Cc1oc(=O)oc1CN1CCN(c2cc3c(cc2F)c(=O)c(C(=O)O)c2n3C(C)S2)CC1 (stereo unspecified),19.8% (inactive)
2,CCC(C)C(=O)OC1CC(C)C=C2C=CC(C)C(CCC(O)CC(O)CC(=O)O)C21 (stereo unspecified),7.4% (inactive)
3,CCCCc1oc2ccccc2c1C(=O)c1cc(I)c(OCCN(CC)CC)c(I)c1,-58.9% (inactive)
4,C[C@H](N)C(=O)N[C@@H](C)P(=O)(O)O,9.38% (inactive)
5,CCCCCCCCCCCCCCCC(=O)OC[C@H](COP(=O)(O)OCC[N+](C)(C)C)OC(=O)CCCCCCCCCCCCCCC,-5.4% (inactive)
6,O=C(/C=C/c1ccc(CN(CCO)CCc2c[nH]c3ccccc23)cc1)NO,-83.9% (active)
7,NC1CCN(c2cccc(Cl)n2)CC1,10.9% (inactive) and -8.3% (inactive)
8,CC(=O)O[C@@H]1CC2C(C)(CC[C@H](O)C2(C)C)C2CC[C@]3(C)C(=CC(=O)O[C@H]3c3ccoc3)C21C (stereo partly specified),-5.23% (inactive)
9,COc1cccc([C@H](O)C2CCN(CCc3ccc(F)cc3)CC2)c1OC,11% (inactive)
10,O=c1cc(-c2ccccc2)oc2cc(O)ccc12,60.2% (inactive)
11,CC/C=C\C/C=C\C/C=C\CCCCCCCC(=O)O,11.4% (inactive)
12,COC(=O)[C@H]1[C@H]2C[C@@H]3c4[nH]c5ccccc5c4CCN3C[C@H]2C[C@@H](OC(=O)c2cc(OC)c(OC)c(OC)c2)[C@@H]1OC,-2.54% (inactive)
13,CCCC1OC2CC3C4CCC5=CC(=O)C=CC5(C)C4C(O)CC3(C)C2(C(=O)CO)O1 (stereo unspecified),-4.58% (inactive)
14,CC(C)(C)[C@@]1(O)CCN2C[C@@H]3c4ccccc4CCc4cccc(c43)[C@H]2C1,13.9% (inactive)
15,CN(Cc1cnc2nc(N)nc(N)c2n1)c1ccc(C(=O)N[C@@H](CCC(=O)O)C(=O)O)cc1,-80.9% (active) and -28.7% (inactive)
16,CN[C@H](C(=O)N[C@H](C(=O)N(C)[C@H](/C=C(\C)C(=O)O)C(C)C)C(C)(C)C)C(C)(C)c1ccccc1,-73.6% (active)
17,C#Cc1cnc2[nH]c(=O)n(C(CC)CC)c2n1,0.376% (inactive)
18,COc1cc([C@@H]2c3cc4c(cc3C(O[C@@H]3O[C@@H]5CO[C@@H](c6cccs6)OC5[C@H](O)[C@H]3O)C3COC(=O)[C@@H]32)OCO4)cc(OC)c1O (stereo partly specified),-79.4% (active)
19,Cc1nc2c(c(=O)[nH]1)CSCC2,-9.85% (inactive)
20,NC(N)=NC(N)=NCCc1ccccc1,-13.4% (inactive)
21,O=C(Nc1ccccc1)Nc1ccc(-c2ccc(C(=O)[C@@H]3CCC[C@@H]3C(=O)O)cc2)cc1,16.1% (inactive)
22,Cc1ccc2ccc3ccc(C)nc3c2n1,-94.5% (active)
23,O=C(O)c1cc(N(Cc2ccccc2O)Cc2ccccc2O)ccc1O,2.11% (inactive)
24,COC12CC(COC(=O)c3cncc(Br)c3)CN(C)C1Cc1cn(C)c3cccc2c13 (stereo unspecified),13.7% (inactive)
25,COc1ccc(-c2coc3c(O)c(O)c(OC)cc3c2=O)cc1,77.9% (inactive)
26,O=C(/C=C/c1ccccc1)c1ccc(O)cc1,-8.89% (inactive)

row,Structure (SMILES),"activity change, negative = inhibition"
1,CC(=O)OCC(=O)[C@@]1(O)CCC2C3CCC4=CC(=O)C=C[C@]4(C)[C@@]3(F)[C@@H](O)C[C@@]21C (stereo partly specified),-18.2% (inactive)
2,O=C(N[C@H]1CCN(C(=O)c2cc(C(F)(F)F)cc(C(F)(F)F)c2)[C@H](Cc2ccc(Cl)cc2)C1)c1ccnc2ccccc12,25.3% (inactive)
3,Cn1c(O)c(C2=c3ccccc3=NC2=O)c2ccccc21,13.5% (inactive)
4,CCOC(=O)CSCCC1NC(C(=O)O)CS1 (stereo unspecified),6.06% (inactive) and 14% (inactive)
5,CC(SC(=O)c1cccs1)C(=O)NCC(=O)O (stereo unspecified),13% (inactive)
6,O=C(/C=C/c1ccc(O)c(O)c1)O[C@@H]1C[C@](OC(=O)/C=C/c2ccc(O)c(O)c2)(C(=O)O)C[C@@H](O)[C@H]1O,2.12% (inactive)
7,C[C@@H]1CC[C@@]2(OC1)O[C@H]1C[C@H]3[C@@H]4CC=C5C[C@@H](O)CC[C@]5(C)[C@H]4CC[C@]3(C)[C@H]1[C@@H]2C,6.17% (inactive)
8,CC1=C2C(O)C(=O)OC3CC4C(C)(C)C(=O)C=C[C@]4(C)C(CC1)[C@]23C (stereo partly specified),9.55% (inactive)
9,CC(C)c1cc(C(=O)N2Cc3ccc(CN4CCN(C)CC4)cc3C2)c(O)cc1O,-63.5% (inactive)
10,Cc1cc(OCCCS(C)(=O)=O)cc(C)c1-c1cccc(COc2ccc3c(c2)OC[C@H]3CC(=O)O)c1,15.8% (inactive)
11,CCN(CC)CCn1c(=O)c(Cc2ccc(OC)cc2)nc2ccccc21,-5.78% (inactive)
12,COC(=O)Nc1nc2ccc(C(=O)c3cccs3)cc2[nH]1,-78.8% (active) and -71.2% (active)
13,C#Cc1cccc(Nc2ncnc3cc(OCCOC)c(OCCO)cc23)c1,-30.3% (inactive)
14,O=S(=O)(c1ccccc1)c1cnc2c(N3CCNCC3)cccc2c1,8.53% (inactive)
15,COC(=O)[C@H](Cc1cccc(C(=N)N)c1)[C@@H](C)NC(=O)c1ccc(-c2cc[n+]([O-])cc2)cc1,-6.72% (inactive)
16,CC(CSC(=O)c1ccccc1)C(=O)N1C[C@@H](Sc2ccccc2)C[C@H]1C(=O)O (stereo partly specified),5.4% (inactive)
17,CCC(=O)OCC(=O)C1(OC(=O)CC)C(C)CC2C3CCC4=CC(=O)C=CC4(C)C3(Cl)C(O)CC21C (stereo unspecified),-2.98% (inactive)
18,CCCC(=O)Nc1ncnc2c1ncn2C1OC2COP(=O)(O)OC2C1OC(=O)CCC (stereo unspecified),6.24% (inactive)
19,CO[C@@H]1[C@H](O)[C@@H](CO)O[C@H]1n1cnc2c(NC3CCCCC3)ncnc21,2.27% (inactive)
20,Cc1ccc2c(Cl)cc(Cl)c(O)c2n1,-84% (active)
21,O=c1cc(N2CCNCC2)oc2c(-c3ccccc3)cccc12,-75.1% (active) and -94.2% (active)
22,CNC(=O)[C@@H](c1ccccc1)N1CCc2cc(OC)c(OC)cc2[C@@H]1CCc1ccc(C(F)(F)F)cc1,7.93% (inactive)
23,CCC(=O)NC1CCc2cccc(OC)c2C1 (stereo unspecified),4.71% (inactive) and 6.93% (inactive)
24,Cc1nc(NC(=O)N2CCC[C@H]2C(N)=O)sc1-c1ccnc(C(C)(C)C(F)(F)F)c1,-3.31% (inactive)
25,Cc1c[nH]c2ccccc12,-2.35% (inactive)
